Data taken from the antibiotic and cytotoxicity screens of Wong et al. (2023).
In all, about 39,000 compounds went through this assay and about 1,500 (3.8%) were called active. For the sample, actives were picked, then their nearest neighbours and some compounds at random.

These compounds were tested on HSkMC (human skeletal muscle cells) (assay: cytotoxicity call (relative viability < 0.9)). Details: 10 µM.
For C[C@@H]1CN([C@H](C)CO)C(=O)c2cc(NC(=O)Cn3cnnn3)ccc2O[C@H]1CN(C)CC1CCCCC1, the cytotoxicity call was “inactive”. For C[C@H]1CN([C@@H](C)CO)C(=O)Cc2cc(NC(=O)Nc3ccc(C(F)(F)F)cc3)ccc2O[C@@H]1CN(C)Cc1ccc(C(F)(F)F)cc1, the cytotoxicity call was “active”. In the case of C=CCNC(=O)[C@@H]1[C@H]2C(=O)O[C@H](c3ccccc3)[C@H](c3ccccc3)N2[C@H](c2ccc(O)cc2)[C@@]12C(=O)N(C(=O)OCCOC)c1ccc(C#Cc3ccc(OC)cc3)cc12, the cytotoxicity call is reported as “inactive”. In the case of CO[C@@H]1CN(C)C(=O)c2ccc(NC(=O)C3CC3)cc2OC[C@@H](C)N(C(=O)Cc2ccccn2)C[C@@H]1C, the cytotoxicity call is reported as “inactive”. C[C@@H]1CN([C@@H](C)CO)C(=O)Cc2cc(NC(=O)Nc3ccc(C(F)(F)F)cc3)ccc2O[C@@H]1CN(C)Cc1ccncc1 was tested, and the cytotoxicity call was “inactive”. In the case of COc1cccc(S(=O)(=O)Nc2ccc3c(c2)[C@H]2C[C@H](CC(=O)NCCc4ccccc4)O[C@H](CO)[C@H]2O3)c1, the cytotoxicity call is reported as “inactive”. Cc1ccc(S(=O)(=O)N(C)C[C@H]2Oc3c(NC(=O)Nc4ccc(C(F)(F)F)cc4)cccc3C(=O)N([C@H](C)CO)C[C@@H]2C)cc1 was tested, and the cytotoxicity call was “inactive”. CCOC(=O)[C@H]1C/C=C/C[C@H](C(=O)OCC)C(=O)O[C@H]2[C@@H](OC)O[C@H](CO)[C@@H](OC(=O)Nc3cccc(F)c3)[C@@H]2OC1=O was tested, and the cytotoxicity call was “active”. For C[C@@H]1CN([C@@H](C)CO)C(=O)c2cccc(NC(=O)Nc3cccc4ccccc34)c2O[C@H]1CN(C)C(=O)NC1CCCCC1, the cytotoxicity call was “inactive”. In the case of Cc1ccc(-n2nc(C(C)(C)C)cc2NC(=O)Nc2ccc(OCCN3CCOCC3)c3ccccc23)cc1, the cytotoxicity call is reported as “active”. For Cc1noc(C)c1S(=O)(=O)Nc1ccc2c(c1)CC(=O)N([C@H](C)CO)C[C@H](C)[C@@H](CN(C)Cc1ccc(-c3ccccc3)cc1)O2, the cytotoxicity call was “active”. In the case of C[C@H](CO)N1C[C@H](C)[C@@H](CN(C)S(=O)(=O)c2cn(C)cn2)Oc2ccc(NC(=O)CCC(F)(F)F)cc2CC1=O, the cytotoxicity call is reported as “inactive”. For CCn1nc(C)c([C@@H](C)N)c1C, the cytotoxicity call was “inactive”. With C[C@@H]1CCCCO[C@@H](CN(C)C(=O)Nc2ccccc2)[C@H](C)CN([C@H](C)CO)C(=O)c2cc(NC(=O)Nc3ccccc3)ccc2O1 the cytotoxicity call was “inactive”. For C[C@@H]1CN([C@@H](C)CO)S(=O)(=O)c2ccc(C#CCN(C)C)cc2O[C@@H]1CN(C)Cc1ccc2c(c1)OCO2, the cytotoxicity call was “inactive”. With C[C@@H]1CN([C@@H](C)CO)C(=O)c2cc(NS(=O)(=O)c3ccc(Cl)cc3)ccc2O[C@@H]1CN(C)Cc1ccc(C(F)(F)F)cc1 the cytotoxicity call was “active”. In the case of C[C@H](CO)N1C[C@H](C)[C@H](CN(C)Cc2ccncc2)Oc2c(NC(=O)Nc3cccc4ccccc34)cccc2C1=O, the cytotoxicity call is reported as “inactive”. For C[C@@H]1CN([C@@H](C)CO)C(=O)c2cccc(NS(=O)(=O)c3cn(C)cn3)c2O[C@H]1CN(C)C(=O)Nc1ccccc1, the cytotoxicity call was “inactive”. With Cc1noc(C)c1NC(=O)N(C)C[C@@H]1OCCCC[C@@H](C)Oc2ccc(NC(=O)Cc3ccccc3)cc2C(=O)N([C@H](C)CO)C[C@H]1C the cytotoxicity call was “inactive”. Cc1nc2c(=O)n(C)c(=O)n(C)c2nc1Cl was tested, and the cytotoxicity call was “active”. C[C@H]1CN([C@@H](C)CO)C(=O)c2cc(NC(=O)CCN3CCOCC3)ccc2O[C@H]1CN(C)S(=O)(=O)c1ccc(F)cc1 was tested, and the cytotoxicity call was “inactive”. With COCC(=O)Nc1ccc2c(c1)OC[C@@H](C)N(C(=O)Cc1ccccn1)C[C@@H](C)[C@@H](OC)CN(C)C2=O the cytotoxicity call was “inactive”. In the case of C[C@@H]1CN([C@@H](C)CO)C(=O)c2cccc(NC(=O)Nc3ccc(F)cc3)c2O[C@@H]1CN(C)C(=O)Nc1ccc(C(F)(F)F)cc1, the cytotoxicity call is reported as “inactive”. C=CCC[C@H](Cc1ccc(F)cc1)C(=O)OC[C@@H](Cc1c[nH]c2ccccc12)NC(=O)[C@@H](CC=C)CC(=O)N(CCO)Cc1ccccc1 was tested, and the cytotoxicity call was “inactive”. For C[C@@H]1CN([C@@H](C)CO)C(=O)c2cccc(NC(=O)c3ccc(-c4nccs4)cc3)c2O[C@@H]1CN(C)C(=O)Nc1ccc(C(F)(F)F)cc1, the cytotoxicity call was “inactive”. For CCc1c(Cl)c(O)c(Cl)c(O)c1C(=O)O[C@H]1[C@H](O)[C@H](OC)[C@H](OC/C2=C\C=C\C[C@H](O)/C(C)=C/[C@H](CC)[C@@H](O[C@@H]3OC(C)(C)[C@@H](OC(=O)C(C)C)[C@H](O)[C@@H]3O)/C(C)=C/C(C)=C/C[C@@H]([C@@H](C)O)OC2=O)O[C@@H]1C, the cytotoxicity call was “active”. With C[C@@H]1CN([C@H](C)CO)C(=O)c2cccc(NS(=O)(=O)c3ccc(F)cc3)c2O[C@@H]1CN(C)C(=O)Nc1cccc2ccccc12 the cytotoxicity call was “inactive”. CS(=O)(=O)[C@H]1CCNC1 was tested, and the cytotoxicity call was “inactive”. With Cc1noc(C)c1NC(=O)Nc1ccc2c(c1)C(=O)N([C@H](C)CO)C[C@@H](C)[C@@H](CN(C)Cc1ccccc1)OCCCC[C@@H](C)O2 the cytotoxicity call was “inactive”. For Cc1ccc(S(=O)(=O)Nc2ccc3c(c2)CC(=O)N([C@H](C)CO)C[C@@H](C)[C@@H](CN(C)S(=O)(=O)c2ccc(F)cc2)O3)cc1, the cytotoxicity call was “inactive”. O=C(N[C@H](c1ccc(F)cc1)c1ccc2ccccc2n1)C1CCN(Cc2cccc(C(F)(F)F)c2)CC1 was tested, and the cytotoxicity call was “active”. For C[C@@H]1CN([C@@H](C)CO)C(=O)c2ccccc2-c2ccccc2CO[C@H]1CN(C)C(=O)N[C@H](C)c1ccccc1, the cytotoxicity call was “inactive”. In the case of CN(C)CCCNC(=O)[C@@H]1[C@@H](CO)[C@@H]2Cn3c(ccc(-c4cccc(C(=O)N(C)C)c4)c3=O)[C@H]1N2, the cytotoxicity call is reported as “inactive”. In the case of CCCNC(=O)Cc1nnc[nH]1, the cytotoxicity call is reported as “inactive”. C[C@H](CO)N1C[C@H](C)[C@H](CN(C)C(=O)c2cnccn2)Oc2cc(Br)ccc2S1(=O)=O was tested, and the cytotoxicity call was “inactive”. In the case of C[C@@H]1CCCCO[C@H](CN(C)CC2CCCCC2)[C@H](C)CN([C@H](C)CO)C(=O)c2cc(NC(=O)Nc3ccc(C(F)(F)F)cc3)ccc2O1, the cytotoxicity call is reported as “active”. COCCNC(=O)NC(=O)COC(=O)c1cccn1C was tested, and the cytotoxicity call was “inactive”. With CC(N)(Cc1ccc2c(c1)OCO2)C(=O)O (configuration not stated) the cytotoxicity call was “inactive”. For C[C@H]1CN([C@@H](C)CO)C(=O)Cc2cc(NC(=O)Nc3ccc(F)cc3)ccc2O[C@H]1CN(C)CC1CCCCC1, the cytotoxicity call was “active”. In the case of C[C@H](CO)N1C[C@H](C)[C@@H](CN(C)S(=O)(=O)c2ccc(F)cc2)Oc2ccc(NC(=O)Nc3ccc(C(F)(F)F)cc3)cc2C1=O, the cytotoxicity call is reported as “inactive”. C=CCOC(=O)[C@@H]1[C@@H]2C=C[C@@]3(O2)[C@@H]1C(=O)N(CCCCCCO)[C@H]3C(=O)N(CC=C)Cc1ccccc1 was tested, and the cytotoxicity call was “active”. C[C@@H]1CN([C@@H](C)CO)C(=O)c2cccc(NS(=O)(=O)c3cn(C)cn3)c2O[C@@H]1CN(C)S(=O)(=O)c1ccc(Cl)cc1 was tested, and the cytotoxicity call was “inactive”. NS(=O)(=O)OC[C@H]1C[C@@H](Nc2ccnc3cc(-c4cccc(SC(F)(F)F)c4)nn23)[C@H](O)[C@@H]1O was tested, and the cytotoxicity call was “active”. For COc1cc2c(=O)c(-c3ccc4c(c3)OCO4)coc2c2c1OC(C)(C)C=C2, the cytotoxicity call was “inactive”. For COCCOC(=O)N1C(=O)[C@@]2(c3cc(C#Cc4ccc(OC)cc4)ccc31)[C@H](c1ccc(OCCO)cc1)N1[C@H](c3ccccc3)[C@H](c3ccccc3)OC(=O)[C@H]1[C@@H]2C(=O)NC[C@H](O)c1ccccc1, the cytotoxicity call was “inactive”. For C[C@@H]1CCCCO[C@@H](CN(C)Cc2ccc(Cl)c(Cl)c2)[C@@H](C)CN([C@H](C)CO)C(=O)c2cc(NC(=O)CCCN(C)C)ccc2O1, the cytotoxicity call was “inactive”. With N#Cc1c(Oc2ccc(F)c(NC(=O)Cc3cccc(C(F)(F)F)c3)c2)ccc2nc(NC(=O)C3CC3)sc12 the cytotoxicity call was “active”. For CO[C@H]1CN(C)C(=O)c2ccc(NC(=O)C3CCOCC3)cc2OC[C@H](C)N(Cc2cccnc2)C[C@@H]1C, the cytotoxicity call was “inactive”. C[C@@H]1CN([C@H](C)CO)C(=O)c2cc(NC(=O)Nc3ccc(C(F)(F)F)cc3)ccc2O[C@@H]1CN(C)Cc1ccc(C(=O)Nc2ccccc2N)cc1 was tested, and the cytotoxicity call was “inactive”. C[C@H]1CN([C@@H](C)CO)S(=O)(=O)c2ccc(C#CC3CC3)cc2O[C@@H]1CN(C)Cc1ccc(F)cc1 was tested, and the cytotoxicity call was “active”. C[C@@H]1CN([C@@H](C)CO)C(=O)Cc2cc(NC(=O)Nc3ccc(C(F)(F)F)cc3)ccc2O[C@H]1CN(C)S(=O)(=O)c1ccc(Cl)cc1 was tested, and the cytotoxicity call was “inactive”. For CC(C)[Si](C#C[Si](C(C)C)(C(C)C)C(C)C)(O[C@H](C)c1cn([C@H](C)c2ccccc2)nn1)C(C)C, the cytotoxicity call was “inactive”. COCC#Cc1cnc2c(c1)C(=O)N([C@@H](C)CO)C[C@@H](C)[C@H](CN(C)C(=O)c1cnccn1)O2 was tested, and the cytotoxicity call was “inactive”. In the case of CN(C)CCCCCCNC(=O)[C@@H]1C[C@@H]2C(=O)NCC(=O)N2[C@@H]1c1cccc(OCCO)c1, the cytotoxicity call is reported as “inactive”. In the case of COc1ccc(S(=O)(=O)Nc2ccc3c(c2)CC(=O)N([C@@H](C)CO)C[C@H](C)[C@@H](CN(C)S(=O)(=O)c2cn(C)cn2)O3)cc1, the cytotoxicity call is reported as “inactive”. Cc1noc(C)c1NC(=O)N(C)C[C@H]1Oc2c(NC(=O)C3CCOCC3)cccc2C(=O)N([C@H](C)CO)C[C@H]1C was tested, and the cytotoxicity call was “inactive”. C[C@H](CO)N1C[C@H](C)[C@@H](CN(C)C(=O)CCCN(C)C)OCCCC[C@H](C)Oc2ccc(NS(=O)(=O)c3cn(C)cn3)cc2C1=O was tested, and the cytotoxicity call was “inactive”. In the case of CC(=O)Oc1cc2c(c(C)c1OC(C)=O)CC=C1[C@@]2(C)CC[C@@]2(C)[C@H]3C[C@](C)(C(=O)O)CC[C@]3(C)CC[C@]12C, the cytotoxicity call is reported as “active”. In the case of C[C@@H]1CN([C@H](C)CO)C(=O)c2cc(NS(=O)(=O)c3ccc(Cl)cc3)ccc2O[C@H]1CN(C)Cc1ccc(C(=O)Nc2ccccc2N)cc1, the cytotoxicity call is reported as “inactive”. With CC(C)NC(=O)N(C)C[C@H]1OCCCC[C@@H](C)Oc2ccc(NC(=O)Nc3ccc(C(F)(F)F)cc3)cc2C(=O)N([C@@H](C)CO)C[C@H]1C the cytotoxicity call was “inactive”. For COc1ccccc1C(=O)Nc1ccc2c(c1)C(=O)N(C)[C@H]1CC[C@H](CC(=O)NCc3ccc(Cl)c(Cl)c3)O[C@@H]1CO2, the cytotoxicity call was “inactive”. For CC(=O)N1Cc2cc(C(=O)NCC(F)(F)F)nc(-c3cccc(-c4cc5ccccc5o4)c3)c2[C@H]1CCO, the cytotoxicity call was “inactive”. C[C@H]1CCCCO[C@H](CN(C)C(=O)c2ccccc2)[C@@H](C)CN([C@@H](C)CO)C(=O)c2cc(NC(=O)Nc3ccc4c(c3)OCO4)ccc2O1 was tested, and the cytotoxicity call was “inactive”. O=C(C[C@H]1C[C@@H]2c3cc(NC(=O)Nc4ccc(C(F)(F)F)cc4)ccc3O[C@@H]2[C@@H](CO)O1)NCc1ccc(Cl)cc1 was tested, and the cytotoxicity call was “inactive”. For COc1ccccc1CN(C)C[C@H]1OCc2ccccc2-c2c(n(C)c3ccccc23)C(=O)N([C@@H](C)CO)C[C@H]1C, the cytotoxicity call was “inactive”. With C[C@H]1CN([C@@H](C)CO)C(=O)c2cc(NS(=O)(=O)c3ccc(Cl)cc3)ccc2O[C@H]1CN(C)Cc1ccc(Cl)c(Cl)c1 the cytotoxicity call was “active”. For C[C@H]1CCCCO[C@@H](CN(C)Cc2ccc(C(F)(F)F)cc2)[C@@H](C)CN([C@@H](C)CO)C(=O)c2cc(NC(=O)Nc3ccc(C(F)(F)F)cc3)ccc2O1, the cytotoxicity call was “active”. For C[C@H](CO)N1C[C@H](C)[C@H](CN(C)C(=O)Nc2ccc(F)cc2)OCCCC[C@H](C)Oc2ccc(NC(=O)Cc3ccccc3)cc2C1=O, the cytotoxicity call was “inactive”.
